# From PubChem BioAssay AID1851 (National Center for Advancing Translational Sciences (NCATS), 2009)
# Where “and” joins values, the source holds several entries; their conditions need not be identical. Equal entries are not always repeated. Screen size: about 16,000 compounds; about 2,600 (16%) were called active. Inconclusive results (about 20%) are left out. The sample holds actives, similar compounds and a random draw of the others, so the mix is not that of the screen. Unmarked numbers belong to inactive results. The call rests on the fitted dose curve; in most records, active means well fitted curve in the direction sought with a large enough effect; inconclusive means small, poorly fitted or top-dose-only effect, or effect the other way; inactive means no such curve, though single readings can be large or run the other way.
# Target: Cytochrome P450 2D6 (Homo sapiens) (UniProt P10635)
# Sequence (P10635 whole entry, looked up): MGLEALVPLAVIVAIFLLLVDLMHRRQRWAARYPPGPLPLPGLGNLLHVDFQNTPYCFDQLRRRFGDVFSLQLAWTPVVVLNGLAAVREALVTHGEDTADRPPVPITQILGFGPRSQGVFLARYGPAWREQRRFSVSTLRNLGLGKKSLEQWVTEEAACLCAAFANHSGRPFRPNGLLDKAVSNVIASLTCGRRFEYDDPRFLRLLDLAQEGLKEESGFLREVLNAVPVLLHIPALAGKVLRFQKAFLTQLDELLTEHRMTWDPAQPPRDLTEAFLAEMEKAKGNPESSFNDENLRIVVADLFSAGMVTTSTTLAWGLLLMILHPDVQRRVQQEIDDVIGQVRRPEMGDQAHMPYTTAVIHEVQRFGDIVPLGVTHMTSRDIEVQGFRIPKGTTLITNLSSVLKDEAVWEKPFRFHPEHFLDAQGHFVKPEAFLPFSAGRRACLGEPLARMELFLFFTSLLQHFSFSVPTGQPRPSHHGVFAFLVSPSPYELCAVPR
# Experiment: Cytochrome panel assay with activity outcomes
# Details: recombinant CYP, pro-luciferin dealkylation, luminescence, p450-cyp2d6; series mostly up to 57.1 µM; activity, negative = inhibition: at the top concentration
# Method: The P450 gene superfamily is involved in the metabolism and clearance of xenobiotics. This assay used various human CYP P450 isozymes to measure the dealkylation of various pro-luciferin substrates to luciferin. The luciferin is then measured by luminescence after the addition of a luciferase detection reagent. Pro-luciferin substrate concentration in the assay was equal to its KM for its CYP P450 isozyme. Inhibitors and some substrates limit the production of luciferin, and decrease measured luminescence.
# NCGC Assay Protocol Summary:
# 1, Reagent, 2 uL, Isozyme and Pro-Luciferin
# 2, Library compounds, 23 nl, 40 uM to 0.24 nM dilution series
# 3, Controls, 23 nl, Isozyme specific inhibitor
# 4, Reagent, 2 uL, NADPH regeneration solution
# 5, Incubation time, 60 min, Isozyme specific temperature
# 6, Reagent, 4ul, Detection reagent
# 7, Incubation time, 20 min, Isozyme specific temperature
# 8, Detection, 1 sec, ViewLux luminescent read
# The luciferase-based P450-GloTM Screening Systems were obtained from Promega (Madison, WI) for CYP 1A2 (V9770), CYP 2C9 (V9790), CYP2 C19 (V9880), CYP 2D6 (V9890), and CYP 3A4 Luciferin-PPXE (V9910) and were adapted for 1,536-well microplates and an automated protocol. The control compounds furafylline for 1A2 (F124), sulfaphenazole for CYP 2C9 (S0758), ketoconazole for CYP 2C19 (K1003), quinidine for 2D6 (Q3625), and ketoconazole for 3A4 (K1003) were purchased from Sigma Aldrich (St. Louis, MO). Recombinant P450 enzymes were obtained from baculovirus constructs expressed in insect cells (BD/Gentest).
# Medium-binding white solid Kalypsys plates used. Mixtures kept on ice. 1A2: 10 nM 1A2, 100 uM Luc-ME, 100 mM KPO4; 2C9: 10 nM 2C9, 100 uM Luc-H, 25 mM KPO4; 2C19: 5 nM 2C19, 10 uM Luc-H EGE, 50 mM KPO4; 2D6: 5 nM 2D6, 30 uM Luc-ME EGE, 100 mM KPO4; 3A4: 10 nM, 25 uM Luc-PPXE. All amounts are reflected in their final concentration, working concentration is 2x.
# NADPH regeneration solution: 1.3 mM NADP+, 3.3 mM glucose-6-phosphate, 3.3 mM MgCl2, 0.4 U/mL glucose-6-phosphate dehydrogenase for all isozymes, 200 mM KPO4 for 3A4. Mixture prepared at RT but kept on ice during automated run.
# RT incubation in auxilliary plate hotel for 1A2, 2D6, and 3A4; 37C for 2C9 and 2C19.
# Keywords: P450, CYP1A2, CYP2C19, CYP2C9, CYP2D6, CYP3A4, Luciferase, MLSMR, MLSCN, NIH Roadmap, qHTS, NCGC
# On the % scale 0 is the no-effect control and ±100 the full control effect.
SMILES,"activity, negative = inhibition",AC50
Cn1c(O)c(C(=N)COc2ccccc2)c(=O)n(C)c1=O,-6.8%,
NCCCNCCSP(=O)(O)O,-2.11%,
Cc1o[nH]c(=O)c1C[C@@H](N)C(=O)O,2.96%,
CCOC(=O)c1cncn1[C@H](C)c1ccccc1,-4.57%,
N[C@H](CP(=O)(O)O)C(=O)O,-6.71%,
O=C(Cc1ccc(Cl)c(Cl)c1)N1CCCC[C@H]1CN1CCCC1,,7.94 µM (active) and 2.51 µM (active)
CC(C)Oc1cc(-n2c(=S)[nH]c3ccccc3c2=O)c(Cl)cc1Cl,-18.2%,
C[N+]1([O-])[C@H]2CC[C@H]1CC(OC(=O)[C@@H](CO)c1ccccc1)C2 (some centres undefined),17.4% [at 11.4 µM],
NC[C@H](O)c1cc(O)c(O)cc1F,-1.75%,
C[C@H](CC(C#N)(c1ccccc1)c1ccccc1)N1CCCCC1,,2.51 µM (active)
N#CC(C#N)=Cc1cc(O)c(O)c(O)c1,,inactive
C[C@H]1CC[C@@]2(NC1)O[C@@H]1C[C@@H]3[C@@H]4CC=C5C[C@@H](O)CC[C@]5(C)[C@@H]4CC[C@]3(C)[C@H]1[C@@H]2C,7.13% [at 11.4 µM],
Cc1ccc(N2C(=O)/C(=C/c3ccc(CN(CCC#N)S(C)(=O)=O)o3)C(=O)NC2=S)cc1C,4.47%,
O=C(Oc1ccccc1)N1CCC2(CCCN(C(c3ccccc3)c3ccccc3)C2)CC1,-0.788%,
O=C(O)C(C(=O)O)P(=S)(S)c1ccccc1 (centres undefined),8.23% [at 11.4 µM],
Cc1nc(N)sc1CCN,-0.208%,
NCCc1ccc(S(=O)(=O)O)cc1[N+](=O)[O-],-0.422% [at 11.4 µM],
CNCCc1cnc[nH]1,-9.55%,
COc1ccc2[nH]c3c(c2c1)CCN=C3C,,0.631 µM (active)
S=C(Nc1ccc(Cl)cc1)NC1CC2CCCC(C1)N2C1CCCC1 (centres undefined),,0.501 µM (active)
CC(=O)N1CCC2(CC1)CC(=O)c1cc(OCC(=O)N3CCN(C)CC3)ccc1O2,-11.1%,
NC(N)=NCCN=C(N)N,-4.24% [at 11.4 µM],

SMILES,"activity, negative = inhibition",AC50
Brc1c(NC2=NCCN2)ccc2nccnc12,-11.4%,
C(#CCN1CCCC1)CN1CCCC1,9.47% [at 25.6 µM],
Fc1ccc(C(OCCN2CCN(C/C=C\c3ccccc3)CC2)c2ccc(F)cc2)cc1,,7.94 µM (active)
c1cc(CCN2CCCCC2)ccn1,-18.4% [at 11.4 µM],
N[C@H](C(=O)O)c1cc(=O)[nH]o1,12.8%,
CN(C)Cc1c[nH]c2ccccc12,,0.158 µM (active)
CCCC[N+]12CCC(CC1)C(C(=O)c1cccs1)C2 (centres undefined),,0.282 µM (active)
CC(C)(O)/C=C\C(=O)[C@](C)(O)[C@H]1[C@H](O)C[C@]2(C)[C@@H]3CC=C4[C@@H](C=C(O)C(=O)C4(C)C)[C@]3(C)C(=O)C[C@@]12C,-2.8% [at 11.4 µM],
CCCCc1nc2ccccc2c(=O)n1-c1ccc(Cl)cc1[N+](=O)[O-],8.42%,
N=C1c2ccccc2CN1NC(=O)c1ccc(Cl)cc1,,0.794 µM (active)
O=C1N[C@@]2(CN3CCC2CC3)C(=O)N1CN(Cc1ccccc1)c1ccccc1,2.51% [at 11.4 µM],
COCCCN1CCN(c2nnc3n2-c2sc(Br)cc2C(c2ccccc2Cl)=NC3)CC1,9.92%,
CC[C@@H]1[C@@H]2C[C@H]3[C@H]4N(C)c5ccccc5[C@@]45C[C@@H]([C@@H]2[C@@H]5O)N3[C@H]1O,,3.98 µM (active)
O=C1Nc2ccc(I)cc2/C1=C/c1cc(Br)c(O)c(Br)c1,5.11%,
CCCCn1c(O)c(C(CC)=Nc2ccc(OC)cc2OC)c(=O)[nH]c1=O,,12.6 µM (active)
C=CCN1C[C@H](C)N([C@H](c2ccc(C(=O)N(CC)CC)cc2)c2cccc(O)c2)C[C@H]1C,-2.16%,
O=C(O)c1cc[c]([Hg][S]c2ncnc3nc[nH]c23)cc1,,1 µM (active)
c1cncc(CNCCN2CCNCC2)c1,-5.64% [at 11.4 µM],
CN(C)C(=O)Oc1cccc([N+](C)(C)C)c1,-2.57% [at 25.6 µM],
C[C@@]12CC[C@@H]3c4ccc(O)cc4C[C@H](CCCCCCCCCS(=O)CCCC(F)(F)C(F)(F)F)[C@H]3[C@@H]1CC[C@@H]2O (some centres undefined),-5.58%,
O=C(O)[C@H]1CCN1,-3.77%,
CC(C)CN1CC[C@@]2(CCCN(C(=O)Oc3ccccc3)C2)C1,,6.31 µM (active)
